Screening data from PubChem BioAssay.
LASV entry inh – qHTS for Inhibitors of binding or entry into cells for Lassa Virus; 300,000 compounds, 1.2% hits; AID 540256, 2011; Lassa virus pseudotype entry inhibition, cell reporter; Potency, µM (series often up to 37.9 µM), actives largely listed as inhibitors; calls by dose curve; tested in HEK293 cells; further: nearly all actives have a fitted effect of over 50% in size
FMDV inh – High Throughput Screening for Foot and Mouth Disease Virus Antivirals; FMDV antiviral cell-based qHTS; Potency, µM (titrated, usually from 57.9 µM), actives largely listed as inhibitors; 410,000 compounds, 1.2% hits; calls by dose curve; tested in HEK293T cells; further: read-out not given here; nearly all actives have a fitted effect of over 45% in size
HCMV antiviral – qHTS Assay for inhibitors of the human cytomegalovirus (HCMV). HFF cells, HCMV-luciferase reporter, 72 h; stronger effect = lower value. activity change, negative = inhibition, % at 57.5 µM. 410,000 compounds, 4.5% hits. AID 1259415, 2018; in the data active means activity change below about -60%; inconclusive means no clear call, values can overlap the other calls; inactive means above about -39%
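Two-dose cell screen: HFF monolayers treated with compounds and infected with luciferase-expressing HCMV at 1 PFU/cell, 72 h at 37C, then lysed for luciferase measurement.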
SARS PLpro yeast – qHTS of Yeast-based Assay for SARS-CoV PLP | Potency, µM (doses to about 32.9 µM), hits mostly activators | S. cerevisiae expressing SARS-CoV PLpro, growth rescue | 330,000 compounds, 0.19% hits; calls by dose curve; further: nearly all actives have a fitted effect of over 55% in size
HCV inh – qHTS Assay for Inhibitors of Hepatitis C Virus (HCV); AID 651820, 2012; 340,000 compounds, 3.4% hits; Potency, µM (highest dose often 41.8 µM), actives largely listed as inhibitors; Huh7.5.1 HCVcc-Cre infection, luciferase reporter, 44 h; active means well fitted inhibition curve with a large enough effect; inconclusive means small, poorly fitted or top-dose-only effect, or another doubt; inactive means no such curve, though single readings can be large or run the other way
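1,000 cells/well; 4 h culture; + compound; + HCVcc-Cre (~0.5 moi); 44 h; luciferase substrate, RT 15 min; read 15 sec.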
MARV entry inh – qHTS for inhibitors of binding or entry into cells for Marburg Virus; Marburg virus pseudotyped entry inhibition, cell reporter; Potency, µM (doses to about 37.8 µM), usual class: inhibitors; 300,000 compounds, 1.8% hits; AID 540276, 2011; calls by dose curve; tested in HEK293 cells
Of the large screens only hits and unclear results are named; the others gave an inactive call. This is a sample that favours compounds with a hit; in the whole collection about 8% have one here.

CCN(CC)CCCNC(=O)c1c(O)c2ccccc2n(Cc2ccccc2)c1=O	LASV entry inh inconclusive, MARV entry inh 14.1µM
O=C(Nc1ccc(CN2CCOCC2)cc1)c1cc(Br)ccc1Cl	none (no result: LASV entry inh, MARV entry inh)
Nc1nc(SCc2ccc(Br)cc2)c2ncn(C3OC(CO)C(O)C3O)c2n1 (stereo not drawn)	HCMV antiviral -61 (no result: SARS PLpro yeast)
N#Cc1cc2sc3nnc(-c4ccncc4)n3c2cc1C#N	HCMV antiviral -62, HCV inh inconclusive, MARV entry inh inconclusive
COc1ccc(C(=O)Nc2cccc(S(=O)(=O)N3CCCC3)c2)cc1S(=O)(=O)N1CCOCC1	HCV inh inconclusive
Cc1ccc(C(=O)NC2CCCC2)cc1S(=O)(=O)N1CCCCC1	LASV entry inh inconclusive, HCV inh inconclusive
Cn1c(OCc2cccnc2)nc2c1c(=O)n(Cc1ccc(Cl)cc1)c(=O)n2C	LASV entry inh 16µM, FMDV inh inconclusive, HCMV antiviral inconclusive, HCV inh 11µM, MARV entry inh inconclusive (no result: SARS PLpro yeast)
O=C(CCc1ccccc1)NC(NC(=S)Nc1ccc(Br)cc1)C(Cl)(Cl)Cl (stereo not drawn)	LASV entry inh inconclusive, HCV inh 2µM, MARV entry inh inconclusive (no result: FMDV inh)
Nc1ccc(O)c(-c2nc3ccccc3s2)c1	LASV entry inh inconclusive
COCCN(C(=O)CCC(=O)Nc1nccs1)C(C(=O)NC(C)(C)C)c1ccc(F)cc1 (stereo not drawn)	none
CCCn1c(C)cc(C(=O)COC(=O)c2cc(S(=O)(=O)NCC(C)C)c(Cl)cc2Cl)c1C	LASV entry inh inconclusive, HCV inh 10µM
O=S(=O)(c1ccccc1)c1nc(-c2cccs2)oc1N1CCCCC1	none (no result: SARS PLpro yeast, HCV inh)
O=c1c2c3c(sc2n(Cc2cc(=O)n4ccccc4n2)c(=O)n1-c1ccccc1)CCC3	none (no result: SARS PLpro yeast, HCV inh)
Cc1cc2cc3c(cc2nc1SCC(=O)N1CCCC1)OCCO3	HCMV antiviral -60.6, MARV entry inh inconclusive
CC(=O)OCOC(=O)CN(CC(=O)OCOC(C)=O)c1ccccc1OCCOc1ccccc1N(CC(=O)OCOC(C)=O)CC(=O)OCOC(C)=O	none (no result: LASV entry inh, HCMV antiviral, SARS PLpro yeast, HCV inh, MARV entry inh)
Cc1cc(C)n(-c2ccc(C(=O)NCC(=O)Nc3cc(Cl)ccc3Cl)cc2)n1	HCMV antiviral active (no result: LASV entry inh, MARV entry inh)
O=C(NCc1cccn1Cc1ccccc1)Nc1ccc(Br)cc1F	HCMV antiviral -83.3 (no result: SARS PLpro yeast, HCV inh, MARV entry inh)
COc1ccc(-c2cc3ccc(O)c(CN4CCCCC4C)c3oc2=O)cc1OC (stereo not drawn)	none (no result: SARS PLpro yeast, HCV inh, MARV entry inh)
CCCCNC(=O)C1C(c2ccc(C(F)(F)F)cc2)=Nc2ccccc2N1C(=O)c1ccc2nc(C)[nH]c2c1 (stereo not drawn)	HCMV antiviral -86 (no result: LASV entry inh, SARS PLpro yeast, HCV inh, MARV entry inh)
COc1ccc(NS(=O)(=O)c2cc(NC(=O)c3cccs3)ccc2N2CCOCC2)cc1	HCV inh inconclusive (no result: LASV entry inh, MARV entry inh)
Nc1nc(-c2ccccc2)cc(-c2ccccc2O)n1	HCMV antiviral -96 (no result: FMDV inh)
Cc1ccc(S(=O)(=O)N(C)c2ccc(OC(C)C(=O)N(C)c3ccccc3)cc2)cc1 (stereo not drawn)	LASV entry inh inconclusive, HCV inh 11µM
CCCCNc1oc(-c2cccs2)nc1S(=O)(=O)c1ccccc1	LASV entry inh inconclusive, HCMV antiviral inconclusive, HCV inh 10µM, MARV entry inh inconclusive
COc1ccc(-n2ncc3c(N4CCN(c5cccc(C)c5C)CC4)ncnc32)cc1	FMDV inh inconclusive (no result: LASV entry inh, MARV entry inh)
c1ccc(N2CCN(c3ncnc4[nH]ncc34)CC2)cc1	FMDV inh inconclusive, HCMV antiviral inconclusive (no result: SARS PLpro yeast, HCV inh, MARV entry inh)
CCc1ccccc1NC(=O)CN1C(=O)CCn2nc(-c3cccn3C)cc21	none (no result: SARS PLpro yeast, HCV inh, MARV entry inh)
Oc1c(C(Nc2ccccn2)c2ccccn2)ccc2cccnc12 (stereo not drawn)	LASV entry inh inconclusive, HCMV antiviral -85, SARS PLpro yeast inconclusive, HCV inh inconclusive, MARV entry inh inconclusive
COC(=O)[C@@]1(Cc2ccc(F)cc2)[C@H]2c3cc(C(=O)N(C)C)n(Cc4ccc(Cl)c(C(F)(F)F)c4)c3C[C@H]2CN1C(=O)c1ccccc1	none (no result: LASV entry inh, SARS PLpro yeast, HCV inh, MARV entry inh)
CCCCCCCCCCCCCCCCOCC(CO)OC (stereo not drawn)	none (no result: LASV entry inh, HCMV antiviral, SARS PLpro yeast, HCV inh, MARV entry inh)
Cc1cccc(C)c1NC(=O)c1ccc(-c2ccc(Cl)cc2Cl)o1	LASV entry inh inconclusive, HCMV antiviral -72, HCV inh inconclusive, MARV entry inh 10µM
O=C1c2[nH]nc(-c3ccccc3O)c2C(c2ccccc2F)N1Cc1ccco1 (stereo not drawn)	LASV entry inh 5.2µM, HCV inh inconclusive
